In the supplement of paper PMC6555819:

Experiments:
Test in all cases: PBM binding z-score (relative to random genomic background probes); higher = stronger binding; sequences stand for … in GC…GCGATTGACAGCGTAGAATGAAGG
[1] = system: RARb homodimer (NR concentration 270 nM)
Method in brief: (§1)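 Scanned fluorescence from custom Agilent 4×180K protein-binding microarrays was regression-normalized. Binding z-scores use random background probes as reference. Ligand-free nuclear receptor dimers were incubated on the arrays for 1 h and detected with antibodies against each partner (one per run).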

[2] = system: RARg:RXRa (NR concentration 270 nM, RXRa partner concentration 90 nM)
Method in brief: as §1

[3] = system: RARg homodimer (NR concentration 270 nM)
Method in brief: as §1

[4] = system: RXRa DBDmut IVT, anti-RXR (DBD mutation: RXRa K156A/R161A, NR concentration 90 nM)
Method in brief: as §1

[5] = system: THRa:RXRa (NR concentration 90 nM, RXRa partner concentration 90 nM)
Method in brief: as §1

[6] = system: THRa homodimer (NR concentration 90 nM)
Method in brief: as §1

[7] = system: VDR homodimer (NR concentration 270 nM)
Method in brief: as §1

[8] = system: VDR:RXRa (NR concentration 270 nM, RXRa partner concentration 90 nM)
Method in brief: as §1

Row | Sequence | PBM binding z-score [1] | PBM binding z-score [2] | PBM binding z-score [3] | PBM binding z-score [4] | PBM binding z-score [5] | PBM binding z-score [6] | PBM binding z-score [7] | PBM binding z-score [8]
1 | CGTCAAAGTTCAAGGCAACGTAACAGAAAGCAGC | 3.41 | 5.02 | 6.02 | 3.97 | 1.72 | -0.246 | 2.61 | 
2 | CGTCCAAGGTCATAGGAGGTCATTGAAGACAGAT | 5.6 | 7.14 | 7.75 | 4.08 | 5.39 | 3.7 | 6.14 | 
3 | CTCGAAAGGTGGTGCTCAGGTGAGTATACCAAAC | 0.207 | 0.0538 | -0.152 | -0.443 | 1.78 | 0.504 | -0.0516 | 
4 | CAAACTAGGTCACCGGAAGGTCAAAGTTCGCATG | 5.7 | 8.56 | 7.83 | 2.41 | 4.59 | 3 | 4.52 | 6.38
5 | CCTACTGGGCCATGAAAGGTCATTGATTCAGTGA | 4.4 | 4.23 | 3.85 | 0.456 | 3.58 | 0.811 | 2.39 | 
6 | ATATGCAGGTTATCGGGTCATTCAGTTTGCGCAT | 2.95 | 3.29 | 2.2 | 1.56 | 3.49 | 2.55 | 4 | 
7 | TAGCATAGGTCATGCGGGCCAGTATAGTGTCGGC | 3.46 | 4.99 | 4.91 | 0.439 | 2.55 | -0.558 | 0.259 | 
